High-throughput results as filed in PubChem.
NPSR antag = qHTS Assay for Antagonists of the Neuropeptide S Receptor: cAMP Signal Transduction; Q6W5P4; CHO-NPSR cells, cAMP TR-FRET, antagonist mode; Potency, µM (titrated, usually from 38.3 µM), without a hit: at the highest dose activity change, negative = inhibition, usual class: inhibitors; 220,000 compounds, 1% hits; note: potency is the fitted concentration of half-maximal effect; % is set by controls: 0 for no effect and ±100 for the full control effect; nearly all actives have a fitted effect of over 50% in size
Target sequence (Q6W5P4 whole entry, looked up): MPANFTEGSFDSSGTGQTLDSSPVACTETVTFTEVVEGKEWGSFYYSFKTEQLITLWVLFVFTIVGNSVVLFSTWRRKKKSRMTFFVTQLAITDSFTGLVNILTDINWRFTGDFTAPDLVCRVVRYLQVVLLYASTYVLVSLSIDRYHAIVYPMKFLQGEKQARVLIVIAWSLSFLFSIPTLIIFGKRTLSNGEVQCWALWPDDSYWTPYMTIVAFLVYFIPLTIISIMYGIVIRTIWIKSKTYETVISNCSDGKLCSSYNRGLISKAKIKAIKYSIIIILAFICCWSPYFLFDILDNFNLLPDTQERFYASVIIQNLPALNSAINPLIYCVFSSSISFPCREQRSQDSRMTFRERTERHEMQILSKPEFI
HTT aggregate = qHTS Multiplex Assay to Identify Dual Action Probes in a Cell Model of Huntington: Aggregate Formation (GFP); PC12 HttQ103-GFP aggregates, Acumen cytometry, 40 h; Potency, µM (series often up to 46.1 µM), for inactives: top-dose activity change, negative = inhibition, actives largely listed as inhibitors; 220,000 compounds, 1.1% hits; note: potency is the fitted concentration of half-maximal effect; % is set by controls: 0 for no effect and ±100 for the full control effect; nearly all actives have a fitted effect of over 60% in size
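Inducible Q103 Huntingtin exon 1–GFP PC12 line, 1500 cells/well in phenol red free DMEM with 5% equine and 5% calf serum. Tebufenozide 100 nM induced expression; compounds titrated; aggregates quantified by cytometry.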
HTT ATP protect = qHTS Multiplex Assay to Identify Dual Action Probes in a Cell Model of Huntington: Cytoprotection (ATP); PC12 HTT-Q103 induced, cytoprotection, ATP luminescence, 40 h; Potency, µM (doses to about 56.4 µM), without a hit: cytoprotection (ATP increase), usual class: activators; 230,000 compounds, 0.14% hits; AID 1471, 2008; note: potency is the fitted concentration of half-maximal effect; % of control where 0% means no effect; nearly all actives have a fitted effect of over 45% in size
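Quantitative HTS on tebufenozide-induced (100 nM) PC12 cells expressing HTTQ103 exon 1–GFP; compounds tested as a concentration series; survival measured via cellular ATP.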
IMPase Li inh = qHTS Assay for Identifying the Cell-Membrane Permeable IMPase Inhibitors: Potentiation with Lithium; CHO-M1 cells, IP1 TR-FRET (IP-One), carbachol + lithium; Potency, µM (highest dose often 59.4 µM), without a hit: at the highest dose activity, negative = IMPase inhibition, actives largely listed as inhibitors; AID 1457, 2008; 210,000 compounds, 0.35% hits;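 note: IP1 builds up when IMPase is blocked and the TR-FRET signal falls; potency is the fitted concentration of half-maximal effect; plate controls were basal vehicle for no effect and high inhibitor control for full effect; nearly all actives have a fitted effect of over 50% in size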
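Lithium-sensitised IP1 accumulation assay; M1-expressing CHO cells treated 30 min at 37C with compound. Competitive antibody detection by time-resolved FRET followed a 10 min room-temperature lysis step.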
LMNA splice mod = qHTS Assay for Modulators of Lamin A Splicing; HeLa LMNA splicing GFP/RFP minigene ratio, 48 h; Potency, µM (series often up to 46.1 µM), inactives show top-dose ratio change, negative = inhibition, usual class: inhibitors; 200,000 compounds, 0.01% hits; AID 1487, 2009; active = well fitted inhibition curve with a large enough effect in the signal ratio, with a control signal flat, not every such curve was filed as active; inconclusive = small, poorly fitted or top-dose-only effect, or effect the other way, or a change in a side signal; the % refers to the signal ratio; note: potency is the fitted concentration of half-maximal effect; % is set by controls: 0 for no effect and ±100 for the full control effect
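S3 HeLa cells stably expressing lamin A-EGFP splicing minigene plus DsRed2, 600 cells/well, 48 h compound exposure at 37C. Laser-scanning cytometry; analysed as GFP (500-530 nm)/RFP (575-640 nm) total intensity ratio; 0.5% DMSO vehicle.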
IMPase inh = qHTS Assay for Identifying the Cell-Membrane Permeable IMPase Inhibitors; Inositol monophosphatase 1 (Rattus norvegicus), P97697; CHO-M1 cells, IP1 accumulation, HTRF TR-FRET ratio; inhibition (IP1 accumulation), % at 46.1 µM; 120,000 tested, under 10 active; active = well fitted curve in the direction sought with a large enough effect in the signal ratio, not every such curve was filed as active; inconclusive = small, poorly fitted or top-dose-only effect, or a change in a side signal; inactive = no such curve, though single readings can be large or run the other way; the % refers to the signal ratio;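 note: cells stimulated with carbachol in lithium chloride buffer; plate controls were DMSO basal wells for no effect and reference inhibitor wells for full effect; higher means more IMPase inhibition seen as more IP1 and lower FRET ratio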
Target sequence (P97697 whole entry, looked up): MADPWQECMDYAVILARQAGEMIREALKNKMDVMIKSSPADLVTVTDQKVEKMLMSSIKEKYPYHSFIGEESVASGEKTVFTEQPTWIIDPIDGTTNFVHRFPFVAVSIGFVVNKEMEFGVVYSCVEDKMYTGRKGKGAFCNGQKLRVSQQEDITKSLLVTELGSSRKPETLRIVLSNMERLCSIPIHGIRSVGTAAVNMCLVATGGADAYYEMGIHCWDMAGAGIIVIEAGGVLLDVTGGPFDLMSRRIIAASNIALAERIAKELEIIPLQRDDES
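Elevated IP1 in lysates lowers TR-FRET signal (665/620 ratio and 620 channel reported). Cells were CHO-M1, given carbachol (50 uM as added) plus 50mM LiCl, pH 7.4, 30 min, 37C; compounds titrated up to 46 uM; AC50 by Hill equation.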
* = called active by the depositor; ? = inconclusive; nt = not tested or not shown; [ ] = dose if it differs, or a comment. Compounds with a hit are over-represented: about 1.6% of the library has one in this group of screens. Unless noted, calls come from the whole dose curve; as a rule, active = well fitted curve in the direction sought with a large enough effect; inconclusive = small, poorly fitted or top-dose-only effect, or another doubt; inactive = no such curve, though single readings can be large; an effect the other way counts as inactive or inconclusive.

SMILES	NPSR antag	HTT aggregate	HTT ATP protect	IMPase Li inh	LMNA splice mod	IMPase inh
Oc1ccc(CN2CCc3ccccc3C2)c2cccnc12	4µM*	?	-91%	10%[38.3 µM]	?	-4
O=C(CCN1C(=O)COc2ccccc21)NCCN1CCc2ccccc2C1	3%[46.1 µM]	13%	-21%	15%[38.3 µM]	5%	0
O=C(O)CCc1ccc(-c2ccc(Br)cc2)o1	?	17%	-35%	8.9µM*	4%	?
Cc1nc2sc(C(N)=O)c(N)c2c(C)c1CC(=O)c1ccccc1	-3%	3.5µM*	-41%	-6%	nt	nt
Cn1c(=O)c(-c2ccc(Cl)cc2)nc2cnc(Oc3cccc(Cl)c3)nc21	nt	nt	15%	13µM*	?	nt
Cc1ccc(-c2ccc(C(=O)O)c(C)n2)cc1	4%	4%	8%[10 µM]	3%	-2%	nt
CCOC(=O)CSc1nnc(-c2ccccc2NC(=O)c2ccccc2)o1	-9%[46.1 µM]	-5%	-2%	11µM*	-2%	2
O=C(Nc1ccccc1)C12CC1/C(=N\O)c1ccccc1O2 (stereo not given)	nt	nt	-46%	-8%	nt	nt
COc1ccc(OC)c(NC(=O)N2c3ccccc3Sc3ccccc32)c1	nt	nt	nt	nt	nt	1
COc1cc(-c2nc(S(=O)(=O)c3ccc(C)cc3)c(N(C)C)o2)cc(OC)c1OC	-17%[46.1 µM]	nt	0.89µM*	12%[38.3 µM]	12%	-6
Cc1onc(-c2ccccc2Cl)c1C(=O)N(C)C1CCCCC1	-13%[46.1 µM]	14µM*	16%	11%[38.3 µM]	?	7
C=CC1=C(C(=O)O)N2C(=O)[C@@H](NC(=O)C(N=O)c3csc(N)n3)[C@H]2SC1 (stereo not given in full)	nt	18%	35%	-23%	-10%	nt
COCCCn1c(=S)[nH]c2sc3c(c2c1=O)CCCS3	7.9µM*	-20%	-4%[10 µM]	?	?	nt
Nc1ccnc2c1ncn2[C@@H]1O[C@H](CO)[C@@H](O)[C@H]1O	nt	nt	-48%	16%	nt	nt
O=C(N/N=C/c1cn(-c2ccccc2)nc1-c1ccccc1)c1ccco1	?	8%	-6%[10 µM]	50%[38.3 µM]	?	5[1.84 µM]
O=c1c(Cl)cc(Cl)nn1-c1ccccc1	-21%	18µM*	24%[10 µM]	-11%	?	nt
CS(=O)(=O)N1CCN(c2nc3ccccc3s2)CC1	?	6%[9.22 µM]	-29%	-1%[38.3 µM]	6%	3
CCN1/C(=C/C=C/c2sc3ccccc3[n+]2CC)Sc2ccccc21	nt	2µM*	-97%	nt	nt	nt
COc1ccc(C(=O)n2nc(-c3ccc(OC)cc3)nc2N)cc1	-17%	-7%	4%[10 µM]	-1%	1%	nt
Nc1nonc1-c1nc2ccccc2n1CC(=O)O	-11%[46.1 µM]	12%	2%	38%[38.3 µM]	-3%	11
Cc1cccc(NC(=O)CSc2nnc(-c3ccccc3C)o2)c1	-19%[46.1 µM]	0.0028µM*	nt	7%	?	-1
Cc1c(C(=O)Nc2ccc(Oc3ccccc3)cc2)sc2nc3n(c(=O)c12)CCC3	-19%[46.1 µM]	4.5µM*	-44%	-8%[38.3 µM]	?	3
COc1cc(SC)ccc1C(=O)NC(C)C	4%	0%	13µM*	16%	-25%[46 µM]	nt
Cc1ccc(NC(=O)CSc2nnc(-c3ccc([N+](=O)[O-])cc3)o2)c(C)c1	nt	nt	nt	nt	-3%[46 µM]	nt
Cc1nc(NC(=O)CSc2nnnn2Cc2ccccc2)sc1C	-25%[46.1 µM]	?	-3%	-15%[38.3 µM]	4%	3
SMILES	NPSR antag	HTT aggregate	HTT ATP protect	IMPase Li inh	LMNA splice mod	IMPase inh
Oc1ccc([C@@H]2CNCc3sccc32)cc1O	nt	nt	27%[1.9 µM]	nt	nt	3
COc1ccccc1S(=O)Cc1ccc(C(=O)O)o1 (stereo not given)	-4%[46.1 µM]	7%	0%[0.074 µM]	-2%[38.3 µM]	0%	6
O=C(O)c1c2c(c(O)c3c1CN(C1CCCCC1)CO3)OCN(C1CCCCC1)C2	nt	nt	-7%[10 µM]	2%	nt	nt
COc1ccccc1CNC(=O)C1CCC(CNc2c(N3CCC(C)CC3)c(=O)c2=O)CC1 (stereo not given)	0%	-15%[9.22 µM]	-4%[10 µM]	nt	nt	nt
O=C(Oc1c(Cl)cc(Cl)c2cccnc12)c1cccs1	-4%[46.1 µM]	10µM*	-61%[10 µM]	10%	?	15
O=C(O)Cn1nnc(-c2ccc(OCc3cccc(C(F)(F)F)c3)cc2)n1	nt	nt	nt	nt	1%[46 µM]	nt
Cc1ccccc1NC(=S)NCCc1ccccc1	-31%	11%	-36%[0.074 µM]	20%	?	nt
O=C(N/N=C/c1cccc(F)c1)c1c(O)c2ccccc2[nH]c1=O	-1%[46.1 µM]	?	-1%[10 µM]	5%	-9%	-6
CC1CCN(S(=O)(=O)c2ccc(C(=O)Nc3sccc3C(N)=O)cc2)CC1	6.3µM*	?	?	39%[38.3 µM]	?	3
CC1CN(S(=O)(=O)c2ccc(C(=O)Nc3nnc(-c4ccc5c(c4)CCCC5)o3)cc2)CC(C)O1 (stereo not given)	-1%[46.1 µM]	3.5µM*	-107%	-3%[38.3 µM]	?	-1
CS(=O)(=O)N(CCC#N)Cc1ccc(/C=C2\C(=O)Nc3ccccc32)o1	-28%	11µM*	-39%	8%	19%[46 µM]	nt
O=C(CN1C(=O)CCc2cc(S(=O)(=O)N3CCOCC3)ccc21)NCc1ccc(F)cc1	nt	nt	nt	nt	6%[46 µM]	nt
CN(C)C=Nc1ncc2c([nH]c3ccccc32)c1C#N	-16%[46.1 µM]	6.3µM*	-21%	14%[38.3 µM]	?	-2
O=C1c2cccc3c(Nc4ccccc4Cl)c([N+](=O)[O-])cc(c23)C(=O)N1CCO	-19%[46.1 µM]	10µM*	-74%	18%[38.3 µM]	?	0
CCOC(=O)c1sc(NC(=O)c2cc(-c3ccccc3)nc3ccccc23)c(C#N)c1C	3%[46.1 µM]	7.1µM*	-91%	20%[38.3 µM]	0%	-1
N#CC(C#N)=C1C=C2C=C(N3CCOCC3)CCC2CC1 (stereo not given)	-51%	1.3µM*	8%[10 µM]	38%	?	nt
Oc1ccc(N=Nc2cccc(C(F)(F)F)c2)cc1C=Nc1ccc(N2CCOCC2)cc1	7.9µM*	-2%	-12%[10 µM]	-1%	-5%	nt
CC(C)CN1C(=S)SC(C)(C)C1n1oc(=O)n(-c2ccc(Cl)cc2)c1=O (stereo not given)	?	25µM*	-25%	50%[38.3 µM]	-15%	12
Cc1ccc2c(c1)c1ccc3c(c1n2C)C(=O)C=CC3=O	7.9µM*	?	-11%[10 µM]	nt	nt	nt
COC(=O)CCC(=O)c1oc2ccccc2c1NC(=O)CCCN1C(=O)c2ccccc2C1=O	-9%[46.1 µM]	4%	5%	-9%[38.3 µM]	1%	1
CCCCn1c(-c2ccco2)nc2oc3ccccc3c(=O)c2c1=O	48%	-9%[9.22 µM]	-15%[10 µM]	nt	nt	nt
COc1ccc(C(=O)Nc2ccc(Cl)c(S(=O)(=O)Nc3ccccc3OC)c2)cc1	-16%[46.1 µM]	?	15%[10 µM]	10%	?	14
